# Cav3 T inh = blocks human Cav3.2 T-type calcium channel; Cav3.2-expressing cells, Fluo-4 calcium fluorescence FDSS; active compounds read low; B-score at 10 µM; 100,000 compounds, 4% hits; O95180; AID 449739;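 active means single-dose well whose peak fluorescence ratio is a statistical outlier from its plate by either plate-standardised score or position-corrected B-score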
# hDAT+cocaine = human DAT dopamine uptake with cocaine, either direction. Q01959. AID 449768. B-score at 10 µM. LLC-PK1 hDAT cells, [14C]-dopamine uptake with cocaine IC80; actives deviate in either direction. 110,000 compounds, 1.3% hits;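 active means Z score or B-score, a plate-position-corrected score, falls beyond the plate's 99.7% confidence bounds, in either direction; inactive means both scores lie inside the 99.7% bounds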
# Smad3 FoxH1 inh = blocks human Smad3 binding to FoxH1 peptide. P84022. TR-FRET Smad3/Dy647-FoxH1 peptide binding, europium anti-His. inhibition, % at 25 µM. 88,000 compounds, 0.29% hits. AID 630;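 active means compounds that reduce the energy-transfer binding signal between the protein and its labelled peptide by more than half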
# PostGolgi ctrl = yeast control strain growth, post-Golgi counter-screen | efflux-deficient yeast background strain, growth absorbance A615, 16 h | inhibition, % at 10 µM | 98,000 compounds, 5% hits | AID 738
# PostGolgi yeast = growth inhibition of a yeast mutant, post-Golgi transport screen. post-Golgi transport phenotypic cell assay. inhibition, % at 10 µM. 98,000 compounds, 0.9% hits. AID 739;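 further: yeast cells grown in 1536-well plates; yeast grown about 18 h at 30C before absorbance read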
# TNAP act DEA = human TNAP activation, intermediate phosphate acceptor | purified TNAP, CDP-star luminescence, 100 mM DEA, 30 min; active compounds read high; scale: 0 levamisole-inhibited, 1 vehicle-only enzyme | activation factor at 20 µM | 64,000 tested, under 10 active;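 active means activation factor of at least 2 at 20 µM, relative to controls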
# Hits are given with their value; – = inactive; · = no result shown. Compounds with a hit are over-represented: about 8.7% of the library has one in this group of screens. Unless noted, no stated cut-off is given here; in the data, active means inhibition above about 30%; inactive means the rest.
SMILES,Cav3 T inh,hDAT+cocaine,Smad3 FoxH1 inh,PostGolgi ctrl,PostGolgi yeast,TNAP act DEA
Brc1ccc(-c2cn3c(n2)CCc2ccc4cccnc4c2-3)cc1,–,–,–,59,52,·
COc1ccc(CNC(=O)C(C)NC(=O)c2cc3ccccc3o2)cc1 (configuration not stated),–,-1.7,–,–,–,–
COc1cc(=O)[nH]c(SCc2c(F)c(F)c(F)c(F)c2F)n1,–,–,–,53,–,–
CCn1c(CCC(=O)Nc2cc(F)ccc2C)nc2cc(S(=O)(=O)N(C)C)ccc21,–,–,–,–,–,–
CCOC(=O)c1c(CN2CCOCC2)n(-c2ccccc2)c2cc(Br)c(O)cc12,–,–,–,41,–,·
CCN=c1scc(-c2ccc3c(c2)NC(=O)CO3)n1N=C1CCCC1,–,5.5,–,–,–,–
CCCn1c(=O)c2ccccc2n2c(SCc3nc4ccccc4s3)nnc12,–,–,–,–,–,–
O=[N+]([O-])c1ccc(-c2nc3ccc([N+](=O)[O-])cc3[nH]2)cc1,–,–,·,–,–,·
CCOC(=O)N1CCN(c2nc(SC)nc3sc4c(c23)CC(C)(C)OC4)CC1,-4.65,–,–,·,·,–
COc1ccc(-c2nc(-c3ccccc3)c(-c3cccs3)[nH]2)cc1OC,–,–,–,34,–,·
O=C(NCC1CCCO1)C12CN(Cc3ccccc3)CC1C(c1cccc([N+](=O)[O-])c1)=NO2 (configuration not stated),–,–,·,–,–,·
N#Cc1nc(COc2cccc(Cl)c2)oc1N1CCCC1,–,–,–,–,–,–
Cc1cc(NC(=O)CSC2=Nc3ccccc3C3=NC(Cc4ccccc4)C(=O)N23)n[nH]1 (configuration not stated),–,–,–,–,–,–
C#Cc1ccc([C@@H]2C=C(C(=O)N3CCN(Cc4ccccc4)CC3)O[C@H](OCC)[C@H]2CCCO)cc1,–,–,·,·,·,·
CSc1ccc(C#N)cc1NC(=O)c1ccc(Cl)cc1Cl,–,–,·,–,–,·
CN1C(=O)/C(=C/c2ccccc2OCc2cccc(F)c2)NC1=S,–,–,·,–,–,·
CCC(C)(C)NC(=O)c1cc(OC)c(OC)cc1[N+](=O)[O-],–,–,·,–,–,·
O=C1CNCc2[nH]c3ccccc3c2N1c1ccccc1,–,–,–,32,–,–
Cc1cc(C)c2c3c(sc2n1)C1(CCSCC1)C(C#N)=C(N)O3,–,–,·,·,·,·
COc1ccnc(CSC(N)=Nc2ccc(F)cc2)c1,–,–,–,·,·,·
Cc1ccc(NC(=O)c2cc(S(=O)(=O)N3CCCCC3)cs2)cc1,-4.8,–,–,–,–,·
Cc1nc2ccccn2c1C(=O)N/N=C/c1cc(C)n(-c2ccc(Cl)cc2)c1C,–,–,–,·,·,·
COC(=O)c1c(/N=C/N(C)C)sc2c1CCN(c1ncc(C(F)(F)F)cc1Cl)C2,–,–,–,–,–,·
Cc1ccc2nc3c(cc(C#N)c(=O)n3-c3nccs3)c(=O)n2c1,–,–,·,31,–,–
Cc1ccc(N(C(=O)C(F)(F)F)C(C(=O)NC2CCCCC2)c2cccs2)cc1C (configuration not stated),–,–,·,–,–,·
SMILES,Cav3 T inh,hDAT+cocaine,Smad3 FoxH1 inh,PostGolgi ctrl,PostGolgi yeast,TNAP act DEA
CCC(C)NC(=O)Cn1c(=O)n(-c2ccccc2)c(=O)c2ccc(C(=O)NCc3ccco3)cc21 (configuration not stated),–,–,–,–,–,–
CC(=O)N1CCN(c2ccccc2NC(=O)COc2cc(C)ccc2C(C)C)CC1,-5.7,–,–,–,–,–
CC1(c2nnc(-c3ccc(Cl)cc3)o2)CC(c2c(Cl)cccc2Cl)=NO1 (configuration not stated),–,–,·,·,·,·
c1ccc(COc2ccc(CN3CCN(c4ccccn4)CC3)cc2)cc1,–,–,–,–,73.2,·
COc1cccc(C(=O)Nc2ccccc2N2CCOCC2)c1,·,–,–,–,–,–
C/C(=N/O)c1ccccn1,–,-4.62,·,·,·,·
Cc1cc(C)cc(NC(=O)Cn2c(=O)oc3cc(S(=O)(=O)N4CC(C)CC(C)C4)ccc32)c1 (configuration not stated),-4.28,–,–,–,–,·
CC12CC(NC(=O)N1c1cccc(C(=O)N3CCN(c4ccccc4)CC3)c1)c1ccccc1O2 (configuration not stated),-5.4,–,–,–,–,–
